# Assay results published in PMC11006913.
# Where a chain is given by its changes, count along the chain named.
# Columns and labels:
# Test in all cases: PBM; 200 nM protein, PBS
# Conditions in all cases: dsDNA, one strand shown
# [1] = molecular target: PITX2 (Homo sapiens, UniProt Q99697 72-157)
# [2] = molecular target: T1, NKX2-6 (Homo sapiens, UniProt A6NCS4 118-204)
# T1 sequence: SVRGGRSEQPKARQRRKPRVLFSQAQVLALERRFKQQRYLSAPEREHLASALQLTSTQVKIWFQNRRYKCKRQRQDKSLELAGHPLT
# [3] = molecular target: T2, NKX2-6 (Homo sapiens, UniProt A6NCS4 118-204, F151L)
# T2 sequence: T1 sequence with F34L
# [4] = molecular target: NKX3-2 (Homo sapiens, UniProt P78367 192-278, P234S)
# Sequence of NKX3-2 (Homo sapiens, UniProt P78367 192-278, P234S) (P78367 192-278 P234S): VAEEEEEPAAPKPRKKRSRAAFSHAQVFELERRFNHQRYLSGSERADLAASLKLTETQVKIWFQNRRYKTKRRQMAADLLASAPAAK
# [5] = molecular target: NKX3-2 (Homo sapiens, UniProt P78367 192-278)
# Sequence of NKX3-2 (Homo sapiens, UniProt P78367 192-278) (P78367 192-278): as the sequence (P78367 192-278 P234S) above, with S43P counted along it
# [6] = molecular target: T3, PAX4 (Homo sapiens, UniProt O43316 9-242, R200Q)
# T3 sequence: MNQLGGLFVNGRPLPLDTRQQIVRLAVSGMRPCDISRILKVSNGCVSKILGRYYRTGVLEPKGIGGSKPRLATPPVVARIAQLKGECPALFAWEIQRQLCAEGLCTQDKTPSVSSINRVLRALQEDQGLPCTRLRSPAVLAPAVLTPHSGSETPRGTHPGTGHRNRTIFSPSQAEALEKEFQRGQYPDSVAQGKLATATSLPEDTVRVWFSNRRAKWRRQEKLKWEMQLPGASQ
# [7] = molecular target: T4, PAX4 (Homo sapiens, UniProt O43316 9-242, R227W)
# T4 sequence: T3 sequence with Q192R, R219W
sequence,measurement,setting,value
CAGACACG,binding signal,[1],"7.83 upbm affinity estimate (log intensity, higher = more binding, comparable within an allelic series)"
CACCGTAG,binding signal,[2],"9.56 upbm affinity estimate (log intensity, higher = more binding, comparable within an allelic series)"
same,binding signal,[3],"9.37 upbm affinity estimate (log intensity, higher = more binding, comparable within an allelic series)"
AGCCCTCA,binding signal,[2],"11.1 upbm affinity estimate (log intensity, higher = more binding, comparable within an allelic series)"
same,binding signal,[3],"9.52 upbm affinity estimate (log intensity, higher = more binding, comparable within an allelic series)"
same,binding signal,[4],"11.5 upbm affinity estimate (log intensity, higher = more binding, comparable within an allelic series)"
same,binding signal,[5],"11.6 upbm affinity estimate (log intensity, higher = more binding, comparable within an allelic series)"
CCCAGCAG,binding signal,[2],"9.19 upbm affinity estimate (log intensity, higher = more binding, comparable within an allelic series)"
same,binding signal,[3],"9.49 upbm affinity estimate (log intensity, higher = more binding, comparable within an allelic series)"
CCCGTTCG,binding signal,[2],"9.17 upbm affinity estimate (log intensity, higher = more binding, comparable within an allelic series)"
same,binding signal,[3],"9.43 upbm affinity estimate (log intensity, higher = more binding, comparable within an allelic series)"
same,binding signal,[4],"10.5 upbm affinity estimate (log intensity, higher = more binding, comparable within an allelic series)"
same,binding signal,[5],"10.5 upbm affinity estimate (log intensity, higher = more binding, comparable within an allelic series)"
CGCCAGCA,binding signal,[1],"8 upbm affinity estimate (log intensity, higher = more binding, comparable within an allelic series)"
GCAGTCCC,binding signal,[2],"9.36 upbm affinity estimate (log intensity, higher = more binding, comparable within an allelic series)"
same,binding signal,[3],"9.32 upbm affinity estimate (log intensity, higher = more binding, comparable within an allelic series)"
CTTAAGGC,binding signal,[2],"11.5 upbm affinity estimate (log intensity, higher = more binding, comparable within an allelic series)"
same,binding signal,[3],"9.76 upbm affinity estimate (log intensity, higher = more binding, comparable within an allelic series)"
ACGCATCC,binding signal,[2],"9.51 upbm affinity estimate (log intensity, higher = more binding, comparable within an allelic series)"
same,binding signal,[3],"9.35 upbm affinity estimate (log intensity, higher = more binding, comparable within an allelic series)"
AAATTAGA,binding signal,[6],"11.9 upbm affinity estimate (log intensity, higher = more binding, comparable within an allelic series)"
same,binding signal,[7],"10.9 upbm affinity estimate (log intensity, higher = more binding, comparable within an allelic series)"
CCAGAATC,binding signal,[2],"9.71 upbm affinity estimate (log intensity, higher = more binding, comparable within an allelic series)"
same,binding signal,[3],"9.51 upbm affinity estimate (log intensity, higher = more binding, comparable within an allelic series)"
ACACCCGT,binding signal,[2],"8.98 upbm affinity estimate (log intensity, higher = more binding, comparable within an allelic series)"
same,binding signal,[3],"9.33 upbm affinity estimate (log intensity, higher = more binding, comparable within an allelic series)"
CAGACGGG,binding signal,[2],"9.56 upbm affinity estimate (log intensity, higher = more binding, comparable within an allelic series)"
same,binding signal,[3],"9.37 upbm affinity estimate (log intensity, higher = more binding, comparable within an allelic series)"
CGTCCGTA,binding signal,[2],"9.42 upbm affinity estimate (log intensity, higher = more binding, comparable within an allelic series)"
same,binding signal,[3],"9.44 upbm affinity estimate (log intensity, higher = more binding, comparable within an allelic series)"
AAACACTA,binding signal,[2],"11.5 upbm affinity estimate (log intensity, higher = more binding, comparable within an allelic series)"
same,binding signal,[3],"9.97 upbm affinity estimate (log intensity, higher = more binding, comparable within an allelic series)"
GCGCTTAA,binding signal,[1],"11.1 upbm affinity estimate (log intensity, higher = more binding, comparable within an allelic series)"
ACTCTCGG,binding signal,[1],"8.08 upbm affinity estimate (log intensity, higher = more binding, comparable within an allelic series)"
AAGCTTAG,binding signal,[1],"11.4 upbm affinity estimate (log intensity, higher = more binding, comparable within an allelic series)"
CTGAGATA,binding signal,[1],"9.22 upbm affinity estimate (log intensity, higher = more binding, comparable within an allelic series)"
GACGCGAC,binding signal,[1],"7.93 upbm affinity estimate (log intensity, higher = more binding, comparable within an allelic series)"
ACGTTCCG,binding signal,[1],"7.96 upbm affinity estimate (log intensity, higher = more binding, comparable within an allelic series)"
CATTATTC,binding signal,[1],"9.49 upbm affinity estimate (log intensity, higher = more binding, comparable within an allelic series)"
CTCCCCGA,binding signal,[1],"8.1 upbm affinity estimate (log intensity, higher = more binding, comparable within an allelic series)"
ACGTGTCC,binding signal,[1],"8.04 upbm affinity estimate (log intensity, higher = more binding, comparable within an allelic series)"
GGAGAGAC,binding signal,[1],"8.03 upbm affinity estimate (log intensity, higher = more binding, comparable within an allelic series)"
ATAGGCTC,binding signal,[1],"9.54 upbm affinity estimate (log intensity, higher = more binding, comparable within an allelic series)"
CCTTCCAC,binding signal,[1],"8.11 upbm affinity estimate (log intensity, higher = more binding, comparable within an allelic series)"
CCGTACCC,binding signal,[1],"7.91 upbm affinity estimate (log intensity, higher = more binding, comparable within an allelic series)"
AGCGATGC,binding signal,[1],"7.81 upbm affinity estimate (log intensity, higher = more binding, comparable within an allelic series)"
GGAGGAAC,binding signal,[1],"8.06 upbm affinity estimate (log intensity, higher = more binding, comparable within an allelic series)"
TGGTCGAA,binding signal,[1],"7.84 upbm affinity estimate (log intensity, higher = more binding, comparable within an allelic series)"
GAATATTA,binding signal,[1],"9.35 upbm affinity estimate (log intensity, higher = more binding, comparable within an allelic series)"
CCTGCTTA,binding signal,[1],"10.3 upbm affinity estimate (log intensity, higher = more binding, comparable within an allelic series)"
CTGTCGAC,binding signal,[1],"7.99 upbm affinity estimate (log intensity, higher = more binding, comparable within an allelic series)"
AGAGCTCA,binding signal,[1],"9.42 upbm affinity estimate (log intensity, higher = more binding, comparable within an allelic series)"
AGATCAAC,binding signal,[1],"10.1 upbm affinity estimate (log intensity, higher = more binding, comparable within an allelic series)"
GAGAGGCC,binding signal,[1],"7.88 upbm affinity estimate (log intensity, higher = more binding, comparable within an allelic series)"
GAGATCAC,binding signal,[1],"9.79 upbm affinity estimate (log intensity, higher = more binding, comparable within an allelic series)"
AGGATTTA,binding signal,[1],"12.4 upbm affinity estimate (log intensity, higher = more binding, comparable within an allelic series)"
AACGAGGC,binding signal,[1],"7.79 upbm affinity estimate (log intensity, higher = more binding, comparable within an allelic series)"
